# From PubChem BioAssay
# Rows were chosen to be rich in hits. Some 3.6% of all compounds tested hit in one or more screens of this group.
# HTT-AS act – Primary qHTS for Identification of Small Molecule Activators of Huntingtin-Antisense Promoter Activity | hit rate 0.24% among 48,000 | AID 1508624, 2021 | Potency, µM (top dose mostly 57.5 µM), hits mostly activators | HEK293 HTT-AS promoter firefly luciferase reporter, 24 h; response scale: percent change from vehicle, -100% = no light; note: nearly all actives have a fitted effect of over 55% in size
#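 HEK293 cells carrying firefly luciferase reporters were seeded at 2,500 per well in Opti-MEM and cultured for 24 h. They were then treated with compounds at up to 57.5 uM final for 24 h at 37 degrees C before Dual-Glo luminescence readout.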
# S16 F2sN tox – Cell viability qHTS assay in S16 Pmp22-F2sN cells; S16 Pmp22-F2sN Schwann cells viability, CellTiter-Glo, 24 h; Potency, µM (doses to about 57.5 µM), usual class: cytotoxic; hit rate 0.48% among 43,000; note: nearly all actives have a fitted effect of over 65% in size
#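 Used to flag compounds lowering reporter output through toxicity, this quantitative HTS measures ATP-based CellTiter-Glo luminescence in S16 Pmp22-F2sN Schwann cells after 24 h compound exposure at 37C.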
# pS6 MEF inh – Acumen qHTS Assay for Inhibitors of the mTORC1 Signaling Pathway in MEF (Tsc2-/-, p53-/-) Cells: Sytravon; Tsc2-/- p53-/- MEF, phospho-rpS6 immunofluorescence/PI, 24 h; Potency, µM (highest dose often 38.3 µM), actives largely listed as inhibitors; hit rate 0.78% among 44,000; note: nearly all actives have a fitted effect of over 50% in size
#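 Readout is phospho-S6 Alexa 488 signal normalized to PI per well, reported as % active cells with thresholds set from rapamycin (7.5 nM) and DMSO controls. Cells: Tsc2-/-, p53-/- MEFs, 24 hrs compound at 37 C; PI cell number serves as viability.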
# HTT prom inh – Primary qHTS for Identification of Small Molecule Inhibitors of Huntingtin Promoter Activity; HEK293 HTT promoter firefly luciferase reporter, 24 h; Potency, µM (top dose mostly 57.5 µM), hits mostly inhibitors; hit rate 0.93% among 48,000; note: nearly all actives have a fitted effect of over 50% in size
#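 HEK293 Fluc reporter, 2,500 cells/well, 24 h pre-culture; cpds up to 57.5 uM final, 24 h 37 degrees C; Dual-Glo, 10 min RT; normalized vehicle = 0%, zero RLU = -100%.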
# PMP22 txn – Cell-based coincidence reporter assay to measure PMP22 gene transcription in S16 Pmp22-F2sN cells - Primary screen; S16 Pmp22-F2sN Schwann cells (luciferase reporters placed in the Pmp22 gene), FLuc/NLuc coincidence luminescence, 24 h; Potency, µM (top dose mostly 57.5 µM), usual class: inhibitors; hit rate 2% among 43,000; active = clear falling dose curves in both reporters; inconclusive = both reporters move, but less clearly or upward; inactive = either reporter flat; the % is the NLuc reporter signal
#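 Luminescent read-out of sequential FLuc and NLuc signals from a reporter embedded in the Pmp22 3' UTR of S16 Schwann cells, taken after 24 h compound exposure at 37C; compounds reducing both signals score as inhibitors of expression.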
# Hits are given with their value; i = inactive; ? = inconclusive; nt = no result given; ! = not active in a repeat; [ ] = dose if it differs, or a comment. Unless noted, calls come from the whole dose curve; as a rule, active = well fitted curve in the direction sought with a large enough effect; inconclusive = small, poorly fitted or top-dose-only effect, or another doubt; inactive = no such curve, though single readings can be large; an effect the other way counts as inactive or inconclusive.
SMILES,HTT-AS act,S16 F2sN tox,pS6 MEF inh,HTT prom inh,PMP22 txn
CCN(c1ccccc1)S(=O)(=O)c1cc(C(=O)Nc2ccc(Br)cc2)ccc1F,i,i,14.7µM,?,?
Cc1cccc(NC(=O)Cn2c(=O)oc3cc(S(=O)(=O)N4CCCCCC4)ccc32)c1,i,?,i,10µM,?
CCC[C@@H](NC(=O)[C@@H]1[C@H]2CCC[C@@H]2CN1C(=O)[C@@H](NC(=O)[C@@H](NC(=O)c1cnccn1)C1CCCCC1)C(C)(C)C)C(=O)C(=O)NC1CC1,i,nt,nt,?,nt
CCCCCCOC(=O)N=C(N)c1ccc(NCc2nc3cc(C(=O)N(CCC(=O)OCC)c4ccccn4)ccc3n2C)cc1,i,nt,nt,i,nt
O=C(Nc1cccc(C(F)(F)F)c1)Nc1ccc2snnc2c1,i,?,i,?,9.46µM
CC1CCN(S(=O)(=O)c2ccc3c(c2)oc(=O)n3CC(=O)NC(C)c2ccccc2)CC1 (stereo not drawn),i,?,i,14µM,?
Cc1ccc(Cl)cc1NC(=O)COC(=O)CC(C)(C)CC1=NS(=O)(=O)c2ccccc2N1,i,i,i,?,?
O=C(NCCc1ccccc1)C(=O)NCC(c1cccnc1)N1CCN(c2ccc(F)cc2)CC1 (stereo not drawn),i,?,?,14.1µM,?
CCCS(=O)(=O)c1c(S(=O)(=O)CCC)c2cc(C(C)(C)C)ccn2c1C(=O)c1ccccc1,i,i,i,25.1µM,i
CC(C)(C)COc1ccc(-n2cc(C(=O)O)cn2)cc1C#N,i,nt,nt,?,nt
COc1ccc(-c2ccc(CCC(=O)O)n2-c2ccccc2O)cc1,i,i,13.1µM,i,i
Cc1ccccc1-n1c(Cn2nc(-c3cccc(O)c3)c3c(N)ncnc32)nc2cccc(C)c2c1=O,i,nt,nt,?,nt
CCN1CCN(c2cc(C)c3cc(NC(=O)/C=C/c4ccc(C)cc4)ccc3n2)CC1,i,?,18.5µM,i,?
COc1cc(-c2noc(-c3ccc(NCc4cccnc4)c([N+](=O)[O-])c3)n2)cc(OC)c1OC,i,i,i,i,7.08µM
C#C[C@]1(O)CC[C@H]2[C@H]3CCc4cc(OC)ccc4[C@H]3CC[C@@]21C,?,nt,nt,i,nt
COc1ccc(-c2noc(-c3ccc(NCc4cccnc4)c([N+](=O)[O-])c3)n2)cc1OC,i,i,i,i,i
C=CCc1c(C)nc2nc(SCC(=O)Nc3ccc(C)c(C)c3)nn2c1C,i,?,10.4µM,i,?
COc1cccc(Cn2c(NCc3ccc(C)cc3)nc3c2c(=O)n(C)c(=O)n3C)c1,i[11.5 µM],i,i,i[11.5 µM],i
CC(=O)N1CCCc2cc(S(=O)(=O)N3CCCC(C(=O)N4CCN(c5ccccc5)CC4)C3)ccc21 (stereo not drawn),i,?,i,11.2µM,?
COc1ccc(Br)cc1C(=O)Nc1nc2ccc(F)cc2s1,1.8µM,i,i,i,i
Nc1cc(C(F)(F)F)ccc1S,i,nt,nt,i,nt
COc1ccccc1OCc1nc(-c2cccc(C)c2)no1,10µM,i,i,i,i
O=C1C2=C(Nc3ccccc3SC2c2ccccc2C(F)(F)F)c2ccccc21 (stereo not drawn),i,?,?,?,12.7µM
CC1=Nc2cc(C(=O)NC3CCCC3)ccc2Sc2ccc(Cl)cc21,i,?,i,?,5.32µM
Cc1c(C(=O)Nc2ccccc2Cl)oc2ccc(S(=O)(=O)N3CCCCCC3)cc12,i,i,i,i,i
SMILES,HTT-AS act,S16 F2sN tox,pS6 MEF inh,HTT prom inh,PMP22 txn
O=C(Nc1ccc(Br)cc1)c1ccc(F)c(S(=O)(=O)N2CCCc3ccccc32)c1,i,i,i,2.24µM,?
Cc1ccc(C(=O)Nc2cccc(C(F)(F)F)c2)cc1-c1ccc2nc(NCCN3CCOCC3)ncc2c1,i,nt,nt,?,nt
Cc1ccc(NC(=O)C2CCN(c3nnc(C)c4c(C)n(-c5ccccc5)nc34)CC2)cc1Cl,i,i,i,i,i
COc1ccccc1N1CCN(C(CNC(=O)C(=O)NCCc2ccccc2)c2cccnc2)CC1 (stereo not drawn),i,?,i,7.08µM,?
CCCc1ccc(C2Sc3ccccc3NC3=C2C(=O)c2ccccc23)cc1 (stereo not drawn),i,?,?,31.6µM,?
COc1cccc2cc(-c3nc4ccc(C)cc4[nH]3)c(=O)oc12,0.316µM,i,i,i,i
CCOC(=O)c1cnc2ccc(C)cc2c1Nc1ccc(N(CC)CC)cc1,i,?,?,25.1µM,?
O=C(NCCCNc1nc(Nc2cccc(NC(=O)N3CCCC3)c2)ncc1I)c1cccs1,i,nt,nt,?,nt
COc1ccc(-c2ccc(CCC(=O)O)n2-c2ccccc2C(F)(F)F)cc1,i,i,i,i,?
COc1ccc(-c2noc(COc3ccc(C)cc3C)n2)cc1OC,i,i,i,i,i
CCCCc1nn2c(=O)cc(COC(=O)c3cccc(NC(=O)CCc4ccccc4)c3)nc2s1,0.251µM,i,i,i,?
CCN(C(=O)CSc1nc2ccccc2nc1Cc1ccc(F)cc1)c1cccc(C)c1,i,i,i,i,i
OCCn1cc(-c2cnc3nnn(Cc4ccc5ncccc5c4)c3n2)cn1,i,nt,nt,i,nt
Cc1cc(F)ccc1NC(=O)c1csc2c1CCC(C)C2 (stereo not drawn),3.16µM,i,i,i,?
CCCOc1cccc(C(=O)Nc2cccc(NC(=O)c3ccc(Cl)cc3Cl)c2)c1,i,?,i,i,i
O=c1[nH]nc(OCCCc2ccc(Cl)cc2)c(NCc2cccnc2)c1Br,i,nt,nt,?,nt
Cc1ccccc1OCC(O)Cn1c(=N)n(CCN2CCCCC2)c2ccccc21 (stereo not drawn),i,?,10.4µM,?,?
CCC(C(=O)O)c1ccc(N2Cc3ccccc3C2=O)cc1 (stereo not drawn),?,nt,nt,i,nt
CCOC(=O)c1c(NC(=O)COc2cccc(C)c2C)sc(C(C)=O)c1C,i[11.5 µM],i,i,i,i
O=C(Nc1cccc(C(F)(F)F)c1)c1cnn(-c2cccc(F)c2)c1C1CCNCC1,i,i,18µM,i,i
CCOC(=O)c1ccc(O)c(O)c1,i,nt,nt,i,nt
CC(=O)c1ccc(NC(=O)CSc2nccn2Cc2ccco2)cc1,3.2µM,i,i,i,?
CCc1ccc(NC(=O)Cn2nnc(C(=O)Nc3cc(C)ccc3OC)c2N)cc1,i,i,i,i,?
Cc1cc(CS(=O)(=O)c2ccccc2)cc(OCc2ccc(CN3CCC[C@H]3CO)cc2)c1,i,nt,nt,i,nt
Cc1ccc(O)c(NC(=O)c2ccc(Br)c(S(=O)(=O)N3CCCCC3)c2)c1,i,i,i,20µM,?
COc1ccccc1NC(=O)CSc1ncc2c(n1)-c1cc(Cl)ccc1N(C)S2(=O)=O,i,i,i,?,i
